EBV gp42 inh = EBV gp42 inhibition | AID 1085 | inhibition, % (tested at 21.74 µM) | hit rate 0.42% among 220,000 | Q1HVG2 | Fluorescence polarization binding assay, mP read-out; in the data active means inhibition above about 50%
Target sequence (Q1HVG2 whole entry, looked up): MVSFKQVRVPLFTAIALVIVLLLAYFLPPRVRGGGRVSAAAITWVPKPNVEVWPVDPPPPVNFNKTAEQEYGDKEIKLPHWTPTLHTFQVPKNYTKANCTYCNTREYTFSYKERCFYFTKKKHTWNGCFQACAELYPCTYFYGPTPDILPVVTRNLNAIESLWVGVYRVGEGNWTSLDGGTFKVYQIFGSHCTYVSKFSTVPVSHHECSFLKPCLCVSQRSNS
EBNA-1 inhibitor = blocks EBNA-1 binding to DNA; EBNA-1 DNA binding, fluorescence polarization; inhibition, % at 14.8 µM; hit rate 0.34% among 300,000; in the data active means inhibition above about 28%
ZTA counter = counter-screen for EBNA-1 inhibitors: inhibitors of Epstein-Barr virus ZTA. inhibition, % at 11 µM. ZTA-DNA binding, fluorescence polarization. hit rate 0.15% among 320,000. P03206; in the data active means inhibition above about 33%
MEX-5 binding = C. elegans MEX-5 TCR-2 RNA binding activity; Q9XUB2; MEX-5/FITC-TCR2 RNA binding, fluorescence polarization; active compounds read low; activity score (negative = inhibition of binding), % at 10 µM; hit rate 0.38% among 300,000;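 active means inhibition past about -25% in most replicates, and total fluorescence under double the plate's negative control median, limit read from the data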;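 further: 0% = DMSO and -100% = 5 µM competing unlabeled TCR2 RNA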
* = called active by the depositor; ? = inconclusive; nt = no result given. A selection: hits, their analogues and other compounds. The true share with any hit is near 1%.

SMILES | EBV gp42 inh | EBNA-1 inhibitor | ZTA counter | MEX-5 binding
Cc1ccc(S(=O)(=O)NC(=O)N(CCC#N)Cc2ccccc2)cc1 | nt | 0.6 | -2.5 | 1.5
COc1ccc2c(c1)c1nc3ccccc3nc1n2CCCN1C(=O)c2ccccc2C1=O | 14.2 | 0.6 | -0.4 | -41.7*
O=c1nc2c(O)cccn2c2c1c(=O)[nH]c1ccccc12 | 104.1* | nt | nt | -26.3*
Cc1cc[n+](-c2[nH]c(=O)sc2/C=N/NC([S-])=Nc2ccccc2)cc1 | 58.7* | -1.5 | -4.2 | -20.9
Cc1ccc(C)c(S(=O)(=O)N2CCCCC2CCNC(=O)C(=O)NCc2ccncc2)c1 (stereo not given) | nt | 0.6 | -9.8 | -2.3
N#C/C(=C\N1CCN(Cc2ccc3c(c2)OCO3)CC1)c1nc2ccccc2s1 | -92.6 | 7.8 | 11.3 | ?
CC(=O)N1C(=O)c2cccc3cccc(c23)C(=O)N1C(C)=O | -17.4 | 6.2 | 7.8 | 0.4
Cc1cc(C)c[n+](-c2[nH]c(=O)sc2/C=N/NC([S-])=Nc2ccccc2)c1 | 26.7 | 3.5 | -13.9 | -49.0*
Cc1ccc(S(=O)(=O)Nc2nc3ccccc3nc2Nc2cccc(S(=O)(=O)N3CCCC3)c2)cc1 | 55.6* | -1.6 | 21.8 | -2.7
O=C(c1coc(=O)c(Br)c1)N1CCCc2ccccc21 | nt | 11.0 | -6.1 | -27.3*
CCOC(=O)N1CCN(c2cc(NCCC(=O)O)c3c4c(onc24)-c2ccccc2C3=O)CC1 | -4.2 | 117.6* | 176.9* | nt
COc1cccc(NC(=O)COC(=O)/C=C/c2ccc(Cl)cc2Cl)c1 | 1.2 | 38.6* | 8.6 | 0.0
O=C(O)CCCNc1cc(N2CCN(C(=O)c3ccco3)CC2)c2noc3c2c1C(=O)c1ccccc1-3 | nt | 80.8* | 149.5* | ?
Cc1ccc(CN(C)C(=O)CC2C(=O)NCCN2CC2CCCCC2)cc1 (stereo not given) | -9.3 | -3.5 | -23.0 | -47.6*
CC(=O)Oc1ccc2c(c1)Oc1cc(OC(C)=O)ccc1C21OC(=O)c2ccccc21 | 94.8* | -1.9 | -6.2 | nt
CN(C(=O)C1CCC(=O)N(C2CC2)C1)C1CCCCC1 (stereo not given) | nt | 15.3 | 6.1 | 0.2
CC(/C=C1\SC(=O)N(CC(=O)Nc2ccc(O)cc2)C1=O)=C\c1ccccc1 | 0.9 | 28.3* | 7.2 | 0.9
CC(CNC(=O)COC(=O)c1ccco1)c1ccccc1 (stereo not given) | nt | nt | 14.5 | nt
CCOC(=O)N1CCN(/C=C(\C#N)c2nc3ccccc3s2)CC1 | -48.5 | 0.6 | 9.9 | -50.2*
Cc1ccc2nc3sc(C(=O)N4CCCc5ccccc54)c(N)c3cc2c1 | 45.8 | 12.2 | 9.1 | -34.8*
COc1ccc(NC(=O)Nc2c(O)ccc3ccccc23)cc1 | nt | 3.8 | -16.7 | -0.5
Cc1cc([N+](=O)[O-])ccc1N1C(=O)c2ccc(C(=O)Nc3ccccc3C(=O)O)cc2C1=O | nt | 14.0 | -12.4 | -1.9
N#CC1=C(N)Oc2cc(O)c(Cl)cc2C1c1ccccc1F (stereo not given) | nt | -3.1 | -16.5 | -46.2*
COc1ccc(CCNC(=O)C2CC3Cn4c(nc5ccccc54)C3N2c2ccccc2)cc1 (stereo not given) | nt | -0.4 | 4.5 | 1.7
C=CCn1cc(/C=C/c2cc[n+](C)cc2)c2ccccc21 | nt | 4.9 | 10.6 | ?
SMILES | EBV gp42 inh | EBNA-1 inhibitor | ZTA counter | MEX-5 binding
O=C(O)C(Cc1ccc(Cl)cc1)Sc1nc2ccccc2[nH]1 (stereo not given) | nt | nt | nt | 0.3
O=C1N/C(=C/c2ccc(N3CCOCC3)o2)C(=O)N1c1cccc(Cl)c1 | -227.2 | -6.9 | -13.8 | 11.5
C[C@@H]1O[C@@H](O[C@H]2[C@H](O)[C@@H](O)[C@H](Oc3c(-c4ccc(O)c(O)c4)oc4cc(O)cc(O)c4c3=O)O[C@@H]2CO)[C@H](O)[C@H](O)[C@H]1O | nt | nt | 4.9 | nt
CC1CCN(C(=O)c2ccc(SCc3ccccc3F)c([N+](=O)[O-])c2)CC1 | -5.0 | 37.9* | -6.0 | -1.4
Cc1cc(O)c(Oc2cc(C)cc(O)c2O)c(O)c1 | -8.6 | -2.5 | 2.2 | -49.3*
COc1ccc(C=C2C(=O)OC(C)(C)OC2=O)cc1OC | -4.4 | -2.0 | -13.7 | -50.5*
COc1ccc2c(c1)c1nc3ccccc3nc1n2Cc1ccc(OC(C)C)c(OC)c1 | 80.0* | 1.2 | -8.3 | -72.9*
O=C(NCCOc1ccccc1)C1CCC(=O)N(C2CCCCCC2)C1 (stereo not given) | nt | 3.1 | -1.4 | 3.9
Cc1ccc(N2C(=O)c3cccc4c(N5CCN(C)CC5)ccc(c34)C2=O)c2cccnc12 | 159.3* | 2.0 | 0.1 | -58.3*
